A selection: hits, their analogues and other compounds. The true share with any hit is near 3.9%.
Bead autofluor: flagged as autofluorescent in microsphere protease counterscreen. compound autofluorescence counterscreen, microsphere flow cytometry; active compounds read high. AID 624483. fluorescence intensity (concentration not given with the values). actives 3.1% (n = 360,000); in the data active = fluorescence intensity above about 16000; inconclusive = no clear call, values can overlap the other calls
3CLpro inhibitor: SARS-CoV 3CLpro protease inhibition; P0C6X7; recombinant SARS-CoV 3CLpro, quenched FRET peptide cleavage; inhibition, % at 6 µM; actives 0.14% (n = 290,000); AID 1706; in the data active = inhibition above about 12%
BoNT F protease: blocks Botulinum neurotoxin F light chain protease | Multiplex microsphere protease cleavage assay, flow cytometry | inhibition, % at 10 µM | AID 588497 | actives 0.22% (n = 360,000); in the data active = inhibition above about 35%, passing the limit was not always enough; inconclusive = no clear call, values can overlap the other calls; also: plate controls were buffer without enzyme for full effect and enzyme alone for no effect
CCHFV vOTU inh: blocks the CCHF virus ovarian tumor domain protease; actives 0.55% (n = 370,000); inhibition, % at 11.5 µM; CCHFV vOTU protease, Pep-AMC fluorescence; in the data active = inhibition above about 30%; also: 0% = vehicle wells with enzyme and 100% = no enzyme wells
Anthrax LF prot: anthrax lethal factor protease inhibition; multiplex microsphere protease cleavage assay, LF; AID 588501; inhibition, % at 10 µM; actives 0.12% (n = 360,000); also: plate controls were buffer without enzyme for full effect and enzyme alone for no effect
BoNT-A LC inh2: blocks Botulinum neurotoxin A light chain protease. multiplex microsphere protease substrate cleavage, flow cytometry. inhibition, % at 10 µM. actives 0.17% (n = 360,000). AID 588499; also: plate controls were buffer without enzyme for full effect and enzyme alone for no effect
Active calls of the source: *; ? = inconclusive; / = not tested or not shown. Rule as the data show it, unless noted: active = inhibition above about 30%; inconclusive = no clear call, values can overlap the other calls; inactive = below that.

SMILES | Bead autofluor | 3CLpro inhibitor | BoNT F protease | CCHFV vOTU inh | Anthrax LF prot | BoNT-A LC inh2
O=C(CSc1nnc(-c2cccnc2)n1-c1ccc(Cl)cc1)Nc1cccc2ccccc12 | / | / | / | -1.5 | / | /
COC(=O)Cc1nnn2c1CC(OC)c1cc(Br)ccc1-2 (centres undefined) | / | / | / | 3.2 | / | /
O=C(CCC(=O)OCC(=O)c1ccccc1)Nc1cccc2cccnc12 | 9177 | 0.4 | -10.7 | 15.4 | -2.9 | -0.8
O=[N+]([O-])/C=C\c1ccc(N2CCCC2)c(F)c1 | 9527 | -0.4 | 20.6 | / | 32.0* | 60.2*
O=C(c1ccccc1)c1ccc(OCCn2cnc3ccccc3c2=O)cc1 | 2890 | 5.3 | 21.7 | 13.0 | 2.0 | 0.4
O=C(OC12CCCN(C1)/C(=C/c1ccncc1)C2)c1cccc(F)c1 (centres undefined) | / | / | / | -0.3 | / | /
Cc1ccc(Cn2c(=O)cc(C(=O)O)c3ccccc32)cc1 | 10046 | -4.2 | 0.0 | / | 1.5 | 0.9
COCCCN1C(=O)[C@H](CC(=O)NCc2ccc(C)o2)[C@]2(C(=O)OC)CCCCC=C12 | / | / | / | 6.7 | / | /
CCOC(=O)N1CCN(C(=O)CSCC(=O)Nc2nc(-c3ccccc3)cs2)CC1 | 23127* | -1.2 | -1.5 | -6.6 | -0.9 | -0.4
C=CCN1C(=O)[C@@H](CC(=O)NCc2cccc(C(F)(F)F)c2)[C@]2(C(=O)OC)CCCCC=C12 | / | / | / | 9.6 | / | /
COc1ccc(NC(=O)CSc2nnc(-c3ccncc3)n2CC2CCCO2)c(OC)c1 (centres undefined) | 2924 | 0.3 | -15.9 | -8.7 | -3.8 | 0.4
COc1ccc(N2CCN(C(=O)c3ccc(NS(=O)(=O)c4ccc(F)c(F)c4)cc3)CC2)cc1 | 17709* | -1.4 | -6.3 | 8.7 | -0.7 | -4.0
O=C(C1CC1)n1ccc2ccc(-c3ccc4ccn(Cc5ccccc5)c4c3)cc21 | / | / | / | -9.9 | / | /
CC(NC(=O)Cc1cccs1)c1ccncc1 (centres undefined) | 24187* | 1.9 | -7.7 | -13.1 | -9.4 | -4.5
CC(=O)c1cccc(N(CC(=O)Nc2ccccc2F)S(C)(=O)=O)c1 | 3820 | 3.1 | -9.2 | -4.2 | -10.3 | -2.5
O=C(NCCO)c1ccc(Cl)c(Cl)c1 | 4898 | 0.0 | -13.1 | 1.7 | -3.1 | 0.8
O=C1C(NS(=O)(=O)c2cccs2)=C(N2CCOCC2)C(=O)c2ccccc21 | 4624 | -8.1 | -4.3 | 12.0 | -3.1 | -0.2
CC(COc1ccc(F)cc1)CN1CCC(C(O)(c2ccccc2)c2ccccc2)CC1 (centres undefined) | / | / | / | 8.0 | / | /
Nc1nnc(SCc2ccc(F)cc2)n1-c1ccccc1 | 21997* | -2.2 | -6.6 | 2.5 | 1.0 | -7.7
CC(C)Cc1nc2oc3c(NCC4CCCO4)ncnc3c2c2c1CCC2 (centres undefined) | 18869* | 1.6 | 2.8 | 0.3 | 1.7 | ?
Cc1nn(C)c(=O)n1-c1ccc(Oc2ccccc2)cc1 | 21312* | -1.1 | 3.5 | 2.1 | -2.1 | 3.2
CCOc1cc(CCNC(=O)c2cc3sccc3n2CC)ccc1OC | / | / | / | 1.5 | / | /
Cc1ccccc1Cn1c(Cc2ccccc2)nc2ccccc21 | 24142* | -1.1 | -6.0 | 14.4 | -0.1 | ?
Nc1cc2c([N+](=O)[O-])cccc2o1 | 4579 | -4.2 | 37.6* | 9.2 | -3.7 | 2.8
CC1=C(C(=O)Nc2ccccc2)C(c2ccc(C)cc2)N=C(Nc2nc3ccccc3o2)N1 (centres undefined) | 23563* | 1.4 | -2.0 | -4.3 | -2.5 | -2.2
SMILES | Bead autofluor | 3CLpro inhibitor | BoNT F protease | CCHFV vOTU inh | Anthrax LF prot | BoNT-A LC inh2
CCCCCCC1CCC(c2nc(-c3ccncc3)no2)CC1 (centres undefined) | 9094 | -6.3 | -3.4 | -1.6 | -0.6 | -0.2
O=C(Nc1nc2ncccn2c1-c1ccc(C(F)(F)F)cc1)c1ccccc1 | / | / | / | -1.2 | / | /
COc1ccc(C(=O)Nc2cc(C(C)=O)c(C)oc2=O)cc1 | 4373 | -1.1 | 0.3 | -14.5 | -14.4 | 0.2
COc1ccc(-c2nn(-c3ccccc3)cc2/C=C2/SC(=S)N(CCC(=O)O)C2=O)c(C)c1 | 2885 | 2.1 | -13.2 | 3.9 | 37.0* | 0.0
CC1=NN(c2ccc(C(=O)OC(C)C)cc2)C(=O)/C1=C\C=C\c1ccco1 | 19581* | -4.9 | -2.0 | -3.6 | -4.9 | 1.8
CCCCOc1ccc(/C=C(\C#N)C(=O)NC2CC2)cc1 | 3581 | / | 50.5* | 11.5 | ? | 9.9
COc1cccc(CSc2nnc(C(F)(F)F)n2Cc2ccc(F)cc2)c1 | 22093* | 2.1 | 5.1 | 3.4 | -0.9 | 3.3
COC(=O)[C@H](C)N(Cc1cn(Cc2ccccc2)nn1)S(=O)(=O)c1ccccc1Br | / | / | / | 7.8 | / | /
CCCNC(=O)CCC(=O)Nc1ncc(-c2ccc(C)cc2)n1C | 22139* | -0.5 | -4.3 | -5.5 | 1.7 | ?
CCn1cc([N+](=O)[O-])c(C(=O)Nc2ccn(Cc3ccccc3F)n2)n1 | 23949* | 5.3 | -1.3 | 1.7 | -1.1 | -0.6
O=C(O)c1ccc(CSc2nnc(-c3ccccc3)n2-c2ccccc2)cc1 | 4182 | 2.3 | -4.3 | -0.2 | -6.7 | -0.2
CCOC(=O)C1CCN(Cc2ccccc2C(F)(F)F)CC1 | 11972 | 6.0 | -8.2 | 5.7 | 0.1 | 0.3
COC(=O)c1cc(NC(=O)c2ccccc2)c(=O)oc1/C=C/Nc1ccc(Oc2ccccc2)cc1 | 97551* | -4.8 | 54.0* | 7.7 | 16.6 | 42.8*
CN(C)S(=O)(=O)c1cccc(C(=O)N/N=C\c2cccc(C#N)c2)c1 | / | / | / | -8.2 | / | /
COc1ccc(CC(=O)Nc2ccc(S(=O)(=O)N(C)C)cc2)cc1OC | 4813 | 2.3 | -10.9 | 10.3 | -6.4 | -0.2
Cc1cc(N2CCN(C)CC2)nc2ccc(NC(=O)CCC(=O)NCCC3=CCCCC3)cc12 | 21266* | -0.9 | -5.9 | -14.8 | -1.3 | -2.1
O=C(Cc1cccs1)N1CCC(c2nc3c(nnn3Cc3ccccc3)c(=O)[nH]2)CC1 | 20008* | -0.7 | -3.5 | -2.8 | -0.1 | -1.2
COc1ccccc1N1CCN(Cc2ccc(OC)c(OC)c2OC)CC1 | ? | 2.1 | -2.4 | 6.2 | -9.6 | 0.1
CC[C@H](CCCc1ccc(OC)cc1)CCC(=O)N1CCOCC1 | / | / | / | 2.7 | / | /
CN(C)S(=O)(=O)c1ccc(/C(O)=C2/C(=O)C(=O)N(Cc3cccnc3)C2c2ccncc2)cc1 (centres undefined) | 17829* | -1.6 | -6.7 | 1.8 | -2.9 | -3.3
COC(=O)[C@@H](CC(C)C)CP(=O)(OC)[C@@H](C)NC(=O)OCc1ccccc1 (some centres undefined) | / | / | / | -8.7 | / | /
COc1ccccc1N1CCN(S(=O)(=O)c2cccs2)CC1 | 7754 | 2.5 | -0.6 | 10.5 | -0.8 | 0.0
COc1cccc(N2CCN(C(=O)CCn3nnc4ccccc43)CC2)c1 | / | / | / | 4.6 | / | /
O=c1[nH]c2cc3c(cc2cc1C(c1nnnn1Cc1ccccc1)N1CCCCCC1)OCCO3 (centres undefined) | 17658* | -0.1 | 12.0 | -8.1 | 4.6 | 9.3
C[C@@H]1ON(C)[C@H]2C[C@H]3c4[nH]c5c(-c6cccc(F)c6)cccc5c4CCN3C(=O)[C@@H]12 | / | / | / | -9.0 | / | /
Cc1nnc(NC(=O)CSc2ncnc3scc(-c4ccccc4)c23)s1 | 21836* | -0.6 | 4.3 | -2.0 | -1.9 | ?
O=S(=O)(c1cccc(F)c1)N1CCN(Cc2ccc3c(c2)OCO3)CC1 | 16310* | 3.2 | 3.5 | 5.2 | -3.6 | 0.8

Assay outcomes (PubChem)
